# Source: PubChem BioAssay
# EWS-Fli block: EWS/Fli transcriptional activity inhibition. inhibition, % at 12.6 µM. A673 NR0B1-luciferase reporter, viability-normalised. AID 651661. actives 0.67% (n = 350,000);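 active = mean inhibition of at least 50% after viability correction, with every replicate also passing that limit; inconclusive = mean reaches 50% but only one of two replicates passes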;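 also: firefly luciferase signal divided by Alamar Blue viability fluorescence both relative to DMSO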
# TROY NFkB inh: TROY signaling inhibition | Q293 LMP1-TROYcd NF-kB luciferase reporter, 4 h | inhibition, % at 10 µM | actives 0.98% (n = 360,000) | AID 1347056;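 active = compounds whose plate-normalised and pattern-corrected inhibition of the luciferase reporter signal at the single screening dose is 50% or more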
# EBV LMP1 NFkB: Epstein-Barr LMP1 NF-kappaB reporter inhibition. LMP1-induced NF-kappaB luciferase reporter cells, luminescence. inhibition, % at 12.5 µM. actives 0.69% (n = 350,000). AID 504558; in the data active = inhibition above about 41%; inconclusive = no clear call, values can overlap the other calls;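 also: 0% = neutral control wells and 100% = reference inhibitor control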
# TWEAK Fn14 block: blocks TWEAK-Fn14 interaction in a reporter cell assay; TWEAK-stimulated Fn14 reporter cells, luciferase luminescence, 8 h; AID 1159606; inhibition, % at 10 µM; actives 2% (n = 360,000); in the data active = inhibition above about 50%
# LGR2 inh: Drosophila LGR2 receptor signaling inhibition | HEK293 LGR2, CRE-luciferase, bursicon-stimulated, 4 h | inhibition, % at 9.99 µM | actives 0.35% (n = 380,000);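 active = drop in luminescence signal, shown as inhibition above about 50% in the replicate tests, limit read from the data, passing the limit was not always enough; inconclusive = probably only some replicates passing the limit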;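 also: agonist challenge used bursicon conditioned medium at about half maximal strength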
# * = called active by the depositor; ? = inconclusive; · = no result shown. Rows were chosen to be rich in hits. Some 2.6% of all compounds tested hit in one or more screens of this group.
SMILES,EWS-Fli block,TROY NFkB inh,EBV LMP1 NFkB,TWEAK Fn14 block,LGR2 inh
CC(C)NC(=O)N(C)C[C@H]1OCCCC[C@@H](C)Oc2ccc(NS(=O)(=O)c3ccccc3)cc2C(=O)N([C@H](C)CO)C[C@H]1C,-20,·,·,·,5
CCCNC(=O)N(C)C[C@H]1Oc2ncc(C#CC3(O)CCCC3)cc2C(=O)N([C@@H](C)CO)C[C@H]1C,-6,·,·,·,3
CC(=NNC(=S)N(Cc1ccccn1)Cc1ccccn1)c1cnccn1,6,5,81*,-9,-10
CC(=O)CC(C)(C)n1nnc(-c2ccccc2)n1,·,-3,-5,92*,-8
CCNc1nc(-c2sc(NC(=O)C(C)(C)C)nc2C)c(-n2cc(-c3ccccc3)nn2)s1,2,-1,·,86*,-23
CCOc1ccc(-c2cn3ccccc3n2)cc1,48,-6,33,62*,74*
COc1cc2[nH]c(C(=O)Nc3ccc4c(c3)OCCO4)cc2c(OC)c1OC,-8,56*,19,71*,1
COc1ccc(N2CCN(CCNC(=O)c3c(C)cc(=O)oc3C)CC2)cc1,·,11,51*,10,9
CCCCC(CC)CO (configuration not stated),-3,10,-10,3,·
O=C(/C=C/Nc1ccccc1)c1ccccc1,·,-23,-26,37,·
O=C(Nc1cnn(C23CC4CC(CC(C4)C2)C3)c1)c1cnn2c(C(F)(F)F)cc(-c3ccco3)nc12,7,81*,13,96*,79*
O=C(Nc1cccc(Cl)c1)Nc1ccnc(-c2cccnc2)n1,-18,17,58*,53*,16
COc1cc2c(cc1OC)C(C)N(C(=O)c1nccnc1C(=O)O)CC2 (configuration not stated),1,-2,-5,5,-4
O=C(C[C@@H]1C[C@@H]2c3cc(NC(=O)NC4CCCC4)ccc3O[C@@H]2[C@@H](CO)O1)NCc1ccc(Cl)cc1,3,·,·,·,-27
Cn1c2c(c(=O)n(C)c1=O)C(C(F)(F)F)(C(F)(F)F)N=C(CCC1CCCCC1)N2,5,53*,19,60*,75*
CCOC(=O)Cc1ccc(NC(=O)c2ccc(C(C)(C)C)cc2)cc1,·,-5,5,25,·
O=C(NCCn1cc(SCc2ccccc2)c2ccccc21)c1c(F)cccc1F,-13,22,3,50*,2
C[C@@H]1CN([C@@H](C)CO)S(=O)(=O)c2ccc(C#CC3(O)CCCC3)cc2O[C@H]1CN(C)C(=O)Nc1cccc(F)c1,14,·,·,·,10
C[C@@H]1CCCCO[C@@H](CN(C)C(=O)c2ccccc2)[C@H](C)CN([C@H](C)CO)C(=O)c2cc(NC(=O)Nc3ccc(F)cc3)ccc2O1,24,·,·,·,-10
Cc1ccc([N+](=O)[O-])cc1N(CC(=O)NC1CCCC1)S(C)(=O)=O,-1,-7,-2,-5,-11
C[C@@H]1CN([C@@H](C)CO)C(=O)c2cc(NC(=O)Cc3ccccc3)ccc2O[C@H]1CN(C)C(=O)Nc1ccc2c(c1)OCO2,-13,·,·,·,22
O=C(C[C@H]1CC[C@@H]2[C@H](COC[C@H](O)CN2C(=O)c2ccc(F)cc2)O1)NC1Cc2ccccc2C1,-8,·,·,·,10
Cc1cccc(Nc2nc3c(S(=O)(=O)c4ccccc4)nnn3c3ccccc23)c1,1,53*,-17,-44,0
COc1cc(OC)cc(C(=O)Nc2cc(-c3cn4cccnc4n3)ccc2C)c1,-48,-5,-12,-6,1
COC(=O)C1=CO[C@@H](C)[C@H]2CN3CCc4c([nH]c5ccccc45)[C@@H]3C[C@H]12,-10,15,78*,-3,·
SMILES,EWS-Fli block,TROY NFkB inh,EBV LMP1 NFkB,TWEAK Fn14 block,LGR2 inh
O=C(Cn1ccc(C(F)(F)F)n1)Nc1cccc(S(=O)(=O)N2CCCCC2)c1,0,8,53*,-7,9
CN1C(=O)c2cc(NC(=O)c3cccs3)ccc2OC[C@@H]2O[C@@H](CC(=O)NCC3CC3)CC[C@@H]21,0,·,·,·,10
Cn1nnnc1Sc1ncnc2scc(-c3ccc(Cl)cc3)c12,46,64*,32,75*,57*
CCNC(=O)Nc1ccc2c(c1)C(=O)N(C)[C@@H]1CC[C@H](CC(=O)N[C@H](C)c3ccccc3)O[C@@H]1CO2,-3,·,·,·,-20
C=C(C)COc1ccc(-c2n[nH]c(C)c2-c2ccc(OC)c(OC)c2)c(O)c1,61*,27,4,-8,-5
Cc1ccc(C(C)C)c(OCC(=O)c2c(O)c3ccccc3oc2=O)c1,·,51*,10,15,·
COc1ccc(C2=NOC(COc3ccc4c(C)cc(=O)oc4c3)C2)c(OC)c1 (configuration not stated),56*,-11,·,-2,·
CO[C@H]1CN(C)C(=O)c2cc(NS(=O)(=O)c3ccc(F)cc3)ccc2OC[C@H](C)NC[C@@H]1C,0,·,·,·,15
Cc1ccccc1-c1nc2sc3c(c2c(=O)n1N)CCCC3,·,77*,-15,71*,·
N=c1c2c(ncn1Cc1ccco1)Oc1c(ccc3ccccc13)C2c1ccccc1 (configuration not stated),·,12,11,56*,10
CCc1cccc(OCCCN2C(=O)NC(C)(C)C2=O)c1,·,-5,-8,6,·
Cc1cc(O)c2c(c1O)C(=O)[C@]13C(=C2O)C(=O)[C@@H]2[C@@H](O)[C@H]1[C@@H]1[C@H](O)[C@H]3C(=O)C3=C(O)c4c(O)cc(C)c(O)c4C(=O)[C@]312,·,28,16,65*,·
Cc1c([N+](=O)[O-])cnc(Sc2ccccc2)c1[N+](=O)[O-],2,63*,-3,84*,?
CCC1CSC(Nc2ccc(C(=O)/C=C/c3cccc(C)c3)cc2)=N1 (configuration not stated),-10,-11,-2,52*,·
Cc1cc(-c2nnc3n2N=C(c2ccc(-c4ccccc4)cc2)CS3)n[nH]1,·,21,10,12,·
COc1cccc(-c2cn(CC[C@@H]3CC[C@H](NS(=O)(=O)Cc4ccccc4)[C@H](CO)O3)nn2)c1,1,·,·,·,-30
O=C(O)CSc1ncnc2scc(-c3ccccc3)c12,4,22,0,12,12
O=C(NNC(=O)c1cc(-c2ccccc2)nc2ccccc12)Nc1cccc(Cl)c1,·,69*,2,39,·
COc1ccccc1-c1cc(C(F)(F)F)nc(S(=O)(=O)CCCC(=O)Nc2cccnc2Cl)n1,20,62*,-24,82*,·
C#Cc1cccc(Nc2nc(NCc3ccccc3)nc3ccsc23)c1,-39,4,·,69*,-43
CCCN1[C@H](C(=O)NCc2ccccn2)[C@@H](CO)[C@@H]2Cn3c(ccc(C4=CCCC4)c3=O)[C@@H]21,1,·,·,·,-8
